Our source for the composite z-score and z-score values is PubChem BioAssay.

Active and inactive are the calls of the source.

The nature of experiment [1]: binders of probe aFSTL3 on microarray, primary screen, stem cell growth factor project, biochemical, small-molecule microarray, fluorescence 635/667 (AID 1064).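 Further: measures binding of the biotinylated anti-FSTL3 antibody to printed compounds.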 The note with it: higher = more signal.
Experiment [2] can be described thus: binders from COS7 lysate, DM2A8 probe, primary screen, torsin A project, cell lysate, small-molecule microarray, fluorescence 635/667 (AID 1065). The note with it: higher = more signal, COS7 lysate expressing mutant human TOR1A.
Experiment [3] is described as follows: binders of probe aFGF2 on microarray, primary screen, stem cell growth factor project, biochemical, small-molecule microarray, fluorescence 635/667 (AID 1067).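 Further: measures binding of biotinylated aFGF2 protein to printed compounds on slides; z-score merges feature fluorescence and signal-to-noise across triplicate slides.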 The note with it: higher = more signal.
Experiment [4] is described as follows: binders of probe aFGF10 on microarray, primary screen, stem cell growth factor project, biochemical, small-molecule microarray, fluorescence 635/667 (AID 1071).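 Further: score merges 667 nm spot intensity and signal to noise from triplicate slides.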 Conditions: higher = more signal.
The target of experiment [5] is Neurogenic locus notch homolog protein 2 (Homo sapiens) (UniProt Q04721). Put plainly: Notch2 binders on small-molecule microarrays, primary screen, biochemical, small-molecule microarray, 635 nm fluorescence, stem cell growth factors (AID 1073). The note with it: Notch2 binding, higher = more signal.
Experiment [6] addresses Pro-neuregulin-1, membrane-bound isoform (Homo sapiens) (UniProt Q02297). In words: NRG1 binders on small-molecule microarrays, primary screen, psychiatric disease protein project, biochemical, small-molecule microarray, fluorescence 635/667 (AID 1075).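 Further: score combines 667 nm spot fluorescence with signal to noise.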 The note with it: NRG1 binding, 635 nm fluorescence, higher = more signal.
For experiment [7], the system named is Neuregulin-1 EGF-like domain. Put plainly: binders of neuregulin-1 EGF-like domain, primary screen, biochemical, small-molecule microarray, 635 nm fluorescence (AID 1081).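 Further: binding of the protein to compounds printed on small-molecule microarray slides.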 Conditions: small-molecule microarray binding, higher = more signal.
Experiment [8] is described as follows: FRG1 promoter luciferase signal modulators, primary screen, FRG1 inhibition for FSHD, cell-based, C2C12 myotubes, firefly/Renilla luciferase, luminescence (AID 1084). Conditions: higher = more signal, called active from +8 up or from −8 down.
Experiment [9] is described as follows: binders of probe aFST on microarray, primary screen, stem cell growth factor project, biochemical, small-molecule microarray, fluorescence 635/667 (AID 1086).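 Further: score merges 667 nm fluorescence with signal-to-noise of each printed compound spot.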 The note with it: higher = more signal.
A short description of experiment [10]: binders of probe aHhip on microarray, primary screen, stem cell growth factor project, biochemical, small-molecule microarray, fluorescence 635/667 (AID 1087).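 Further: score merges spot fluorescence at 667nm with spot signal to noise ratio.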 The note with it: higher = more signal.
Experiment [11] concerns PRMT1 (protein arginine N-methyltransferase 1). Put plainly: PRMT1 binders on small-molecule microarrays, primary screen, biochemical, small-molecule microarray, 635 nm fluorescence (AID 1088).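 Further: binding of Prmt1 protein to compounds spotted on small-molecule microarray slides.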 Conditions: small-molecule microarray binding, higher = more signal.
Experiment [12] can be described thus: yeast growth modulation, basal conditions, primary screen, YJM789 clinical isolate, OD600, 24 h (AID 1089).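 Further: growth of clinical yeast isolate S. cerevisiae YJM 789 seeded 1000 cells per well; test concentration not given here.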 Conditions: S. cerevisiae YJM789 growth, higher = more signal, called active from +8 up or from −8 down.
The nature of experiment [13]: fission yeast growth modulation, primary screen, strain 972, OD600, 24 h, no modulator (AID 1090).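 Further: basal condition with compound alone and no growth modifier present; test concentration not given here.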 Conditions: S. pombe 972 growth, higher = more signal, called active from +8 up or from −8 down.
A short description of experiment [14]: S. cerevisiae growth modulation with rapamycin, primary screen, strain BY4716, OD600, 96 h (AID 1091). Further: test concentration not given here. Conditions: higher = more signal, called active from +8 up or from −8 down.
Experiment [15] addresses Torsin-1A-interacting protein 2 (Homo sapiens) (UniProt Q8NFQ8). In words: LULL1 binders on small-molecule microarray, primary screen, cell lysate, human LULL1 lysate, 635/667 nm fluorescence (AID 1092).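 Further: probe is lysate of COS7 cells overexpressing human LULL1; score merges per-feature 667 nm fluorescence with signal-to-noise.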 Conditions: hLULL1 lysate binding, 635 nm fluorescence, higher = more signal.
Experiment [16] can be described thus: E. coli growth modulation, two-sided OD650, primary screen, E. coli filamentation project, strain DRC41, 24 h (AID 1093).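 Further: MC1000 strain lacking acrAB efflux and sulA so SOS filamentation is blocked; test concentration not given here.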 The note with it: OD650, 24 h, higher = more signal, called active from +8 up or from −8 down.
Experiment [17] in a line: small-molecule microarray binders of probe aLefty2, primary screen, biochemical, biotinylated probe, 635/667 nm fluorescence (AID 1094).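 Further: score merges spot fluorescence near 667 nm with spot signal-to-noise ratio.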 The note with it: higher = more signal.
Experiment [18] concerns Noggin (protein binding on small-molecule microarray). Put plainly: Noggin binders on small-molecule microarray, primary screen, biochemical, 635/667 nm fluorescence (AID 1095).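 Further: score merges 667 nm feature fluorescence with signal to noise over triplicate slides.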 The note with it: 635 nm fluorescence, higher = more signal.
Experiment [19] has as its target Neurogenic locus notch homolog protein 3 (Homo sapiens) (UniProt Q9UM47). In words: NOTCH3 binders on small-molecule microarray, primary screen, biochemical, 635/667 nm fluorescence (AID 1096). The note with it: NOTCH3 binding, 635 nm fluorescence, higher = more signal.
Experiment [20] can be described thus: small-molecule microarray binders of probe aEGFR, primary screen, biochemical, biotinylated probe, 635/667 nm fluorescence (AID 1097).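 Further: probe is a biotinylated anti-EGFR antibody binding compounds printed on slides; score combines fluorescence near 667 nm and signal to noise of each spot.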 Conditions: higher = more signal.

Chain of Neurogenic locus notch homolog protein 3 (Homo sapiens) (Q9UM47 whole entry, looked up): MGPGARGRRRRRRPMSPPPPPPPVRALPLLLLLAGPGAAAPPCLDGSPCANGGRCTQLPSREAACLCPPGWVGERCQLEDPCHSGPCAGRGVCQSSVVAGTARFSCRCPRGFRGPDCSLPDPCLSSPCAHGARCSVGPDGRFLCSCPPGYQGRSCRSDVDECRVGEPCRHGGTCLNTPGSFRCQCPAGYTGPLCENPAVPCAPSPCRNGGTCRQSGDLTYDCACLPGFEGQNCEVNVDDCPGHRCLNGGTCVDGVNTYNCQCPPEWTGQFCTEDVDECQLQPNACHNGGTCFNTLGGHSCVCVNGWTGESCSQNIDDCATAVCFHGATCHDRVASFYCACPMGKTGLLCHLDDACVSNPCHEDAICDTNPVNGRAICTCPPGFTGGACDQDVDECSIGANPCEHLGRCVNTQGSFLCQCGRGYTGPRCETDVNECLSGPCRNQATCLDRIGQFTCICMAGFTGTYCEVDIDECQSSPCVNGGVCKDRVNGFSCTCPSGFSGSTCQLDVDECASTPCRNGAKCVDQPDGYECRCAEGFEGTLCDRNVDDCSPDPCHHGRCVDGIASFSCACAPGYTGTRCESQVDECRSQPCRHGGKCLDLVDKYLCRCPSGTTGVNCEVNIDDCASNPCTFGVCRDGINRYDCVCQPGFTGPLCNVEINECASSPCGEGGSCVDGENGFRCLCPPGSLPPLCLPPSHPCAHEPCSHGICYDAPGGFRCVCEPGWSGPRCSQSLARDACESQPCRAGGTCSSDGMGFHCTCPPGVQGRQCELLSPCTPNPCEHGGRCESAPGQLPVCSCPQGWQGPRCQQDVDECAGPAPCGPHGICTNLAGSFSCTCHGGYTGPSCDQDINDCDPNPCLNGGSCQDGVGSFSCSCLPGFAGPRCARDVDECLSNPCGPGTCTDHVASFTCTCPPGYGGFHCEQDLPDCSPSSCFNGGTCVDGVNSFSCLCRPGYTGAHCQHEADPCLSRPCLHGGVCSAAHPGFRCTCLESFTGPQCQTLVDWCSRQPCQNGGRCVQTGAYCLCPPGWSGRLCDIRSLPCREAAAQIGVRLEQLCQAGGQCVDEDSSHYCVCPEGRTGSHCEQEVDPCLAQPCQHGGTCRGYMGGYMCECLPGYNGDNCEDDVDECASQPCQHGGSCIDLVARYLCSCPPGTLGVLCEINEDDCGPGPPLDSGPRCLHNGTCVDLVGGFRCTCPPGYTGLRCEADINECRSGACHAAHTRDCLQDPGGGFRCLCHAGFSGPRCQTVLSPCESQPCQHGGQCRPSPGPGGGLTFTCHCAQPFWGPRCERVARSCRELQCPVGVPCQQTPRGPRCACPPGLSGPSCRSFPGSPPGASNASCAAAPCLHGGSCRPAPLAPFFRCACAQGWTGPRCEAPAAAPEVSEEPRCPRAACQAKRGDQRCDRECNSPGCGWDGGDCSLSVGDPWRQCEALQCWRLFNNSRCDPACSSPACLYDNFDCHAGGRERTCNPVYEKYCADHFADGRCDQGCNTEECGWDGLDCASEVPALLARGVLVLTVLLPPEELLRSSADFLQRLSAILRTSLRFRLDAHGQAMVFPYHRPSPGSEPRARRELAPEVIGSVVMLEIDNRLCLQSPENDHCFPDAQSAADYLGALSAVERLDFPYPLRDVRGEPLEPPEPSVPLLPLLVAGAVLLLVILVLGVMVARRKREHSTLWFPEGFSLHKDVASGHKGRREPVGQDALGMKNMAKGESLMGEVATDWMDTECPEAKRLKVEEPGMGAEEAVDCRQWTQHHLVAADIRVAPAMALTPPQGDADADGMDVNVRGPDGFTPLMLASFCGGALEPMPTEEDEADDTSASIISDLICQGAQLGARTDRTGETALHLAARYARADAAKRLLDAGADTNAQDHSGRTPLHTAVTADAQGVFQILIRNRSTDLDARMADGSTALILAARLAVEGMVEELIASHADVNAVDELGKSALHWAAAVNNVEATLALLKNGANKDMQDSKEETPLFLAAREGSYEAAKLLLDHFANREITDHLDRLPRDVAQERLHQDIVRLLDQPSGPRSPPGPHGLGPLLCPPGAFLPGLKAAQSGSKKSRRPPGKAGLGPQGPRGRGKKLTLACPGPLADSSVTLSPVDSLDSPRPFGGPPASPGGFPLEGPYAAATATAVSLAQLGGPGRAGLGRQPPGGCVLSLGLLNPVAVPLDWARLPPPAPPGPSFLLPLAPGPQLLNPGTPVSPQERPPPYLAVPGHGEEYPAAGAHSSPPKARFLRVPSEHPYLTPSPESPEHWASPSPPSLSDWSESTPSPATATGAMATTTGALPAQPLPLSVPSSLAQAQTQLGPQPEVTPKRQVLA
Chain of Torsin-1A-interacting protein 2 (Homo sapiens) (Q8NFQ8 whole entry, looked up): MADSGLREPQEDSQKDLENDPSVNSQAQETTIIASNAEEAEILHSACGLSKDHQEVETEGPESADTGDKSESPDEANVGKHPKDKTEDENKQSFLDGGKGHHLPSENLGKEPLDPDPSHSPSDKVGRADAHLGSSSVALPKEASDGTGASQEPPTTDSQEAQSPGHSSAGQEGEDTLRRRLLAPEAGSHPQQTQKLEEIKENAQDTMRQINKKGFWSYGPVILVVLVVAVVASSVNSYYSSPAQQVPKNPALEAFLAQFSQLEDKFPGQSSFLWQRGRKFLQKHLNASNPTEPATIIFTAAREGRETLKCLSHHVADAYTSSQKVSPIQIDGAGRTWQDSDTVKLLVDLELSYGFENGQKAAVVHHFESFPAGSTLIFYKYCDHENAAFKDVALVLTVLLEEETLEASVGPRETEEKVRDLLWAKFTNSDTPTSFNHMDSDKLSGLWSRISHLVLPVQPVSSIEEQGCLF
Chain of Pro-neuregulin-1, membrane-bound isoform (Homo sapiens) (Q02297 whole entry, looked up, the tested form may be a part, canonical isoform): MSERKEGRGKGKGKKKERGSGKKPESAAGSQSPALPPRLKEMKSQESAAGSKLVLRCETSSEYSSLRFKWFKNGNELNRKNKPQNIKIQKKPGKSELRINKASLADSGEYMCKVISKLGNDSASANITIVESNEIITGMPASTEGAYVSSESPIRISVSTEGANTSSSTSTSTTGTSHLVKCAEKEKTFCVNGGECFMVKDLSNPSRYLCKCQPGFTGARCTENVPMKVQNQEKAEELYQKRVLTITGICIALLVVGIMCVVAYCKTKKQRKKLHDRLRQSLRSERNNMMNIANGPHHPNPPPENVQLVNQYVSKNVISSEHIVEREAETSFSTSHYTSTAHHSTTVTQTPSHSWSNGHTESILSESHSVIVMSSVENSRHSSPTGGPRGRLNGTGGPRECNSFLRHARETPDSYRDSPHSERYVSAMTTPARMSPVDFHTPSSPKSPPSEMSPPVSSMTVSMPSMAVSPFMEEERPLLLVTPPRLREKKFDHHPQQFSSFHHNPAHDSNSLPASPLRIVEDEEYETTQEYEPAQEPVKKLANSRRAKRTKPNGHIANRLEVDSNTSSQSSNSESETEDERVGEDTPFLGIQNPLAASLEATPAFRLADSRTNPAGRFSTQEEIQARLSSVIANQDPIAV

Consider `CC=CC1=C(CO)[C@H](O)[C@H]2O[C@H]2[C@@H]1O`, for which the composite z-score in experiment [1] is -0.267; in experiment [2] it was 0.112; in [3], -0.0425; in experiment [4] it was 0.192; in experiment [5] it was 0.486; in experiment [6], -0.356. Moreover, the composite z-score in experiment [7] was 0.592; in [9], 0.133; in [10], 0.154; in experiment [11] it was 0.028; in experiment [15] it was 0.0048; in experiment [17] it was -0.221. The composite z-score in experiment [18] is 0.59; in experiment [19] it was 0.429; in experiment [20], -0.128. The z-score in experiment [8] is 0.746 (inactive); in experiment [12], 0.285 (inactive); in [13], 1.03 (inactive); in experiment [14], -0.258 (inactive); in experiment [16], 0.712 (inactive).

Regarding `C[C@@H](c1ccccc1)N1C(=O)[C@H]2[C@H]3[C@H](O)[C@H](O)CC(=NOC[C@@H](O)COCc4ccco4)[C@H]3CC[C@H]2C1=O`, the composite z-score in experiment [1] is -0.605; in experiment [2], 2.38; in [3] it was -0.212; in experiment [4] it was -0.363; in experiment [5], -0.206; in experiment [6], -0.438. Besides, the composite z-score in experiment [7] was 0.919; in [9], 0.039; in [10], -0.0994; in [11], 0.559; in experiment [15], -1.07; in experiment [17], -0.0772. Besides, the composite z-score was 0.412 in [18], -0.233 in experiment [19] and -0.164 in experiment [20]. The z-score in [8] is 0.652 (inactive); in [12] it was 0.342 (inactive); in [13], 0.453 (inactive); in experiment [14], -0.0348 (inactive); in experiment [16] it was -0.378 (inactive).

`O=C1[C@H]2[C@H]3[C@H](O)[C@H](O)CC(=NOCc4ccccc4)[C@@H]3CC[C@H]2C(=O)N1c1cccc(Oc2ccccc2)c1`: the composite z-score is -0.556 in experiment [1]; 0.101 in experiment [2]; -0.0579 in experiment [3]; 0.554 in [4]; 0.359 in [5]; 1.48 in experiment [6]. Also, the composite z-score in [7] was determined as 0.988; in [9] it was 0.529; in experiment [10] it was 0.141; in experiment [11], 1.35; in experiment [15], 1.6; in [17], 0.266. The composite z-score is 0.889 in experiment [18], 0.64 in experiment [19] and -0.0967 in experiment [20]. Also, the z-score in [8] is -0.441 (inactive); in [12], 0.663 (inactive); in experiment [13] it was 0.277 (inactive); in [14], -0.349 (inactive); in experiment [16], 0.589 (inactive).

Regarding `CCCC[C@H]1CN2[C@@H](CC[C@@H](C)[C@@H]2c2ccc(Br)cc2)C(=O)O1`, the composite z-score in experiment [1] is -0.333; in experiment [2], 0.389; in experiment [3], -0.0894; in experiment [4], -0.947; in [5], 0.564; in experiment [6], 1.19. Moreover, the composite z-score in experiment [7] is 1.11; in experiment [9] it was 0.253; in experiment [10], 0.0722; in experiment [11], 1.56; in experiment [15] it was 1.28; in experiment [17], -0.109. In addition, the values for the composite z-score in experiment [18], in experiment [19] and in [20] were 0.444, 0.728 and -0.0616, respectively. Besides, the z-score is -0.374 (inactive) in [8]; 0.149 (inactive) in experiment [12]; -16.5 (active) in experiment [13]; -0.435 (inactive) in experiment [14]; 0.0173 (inactive) in experiment [16].

Regarding `CCN1C(=O)[C@H]2[C@H]3[C@H](O)[C@H](O)CC(=NNC(=O)OCc4ccccc4)[C@H]3CC[C@H]2C1=O`, the composite z-score in [1] was 0.307; in experiment [2], 0.447; in experiment [3], 0.0572; in [4] it was -0.0005; in experiment [5], -0.0049; in experiment [6] it was -0.117. Further, the composite z-score in experiment [7] is -0.696; in experiment [9], 0.313; in [10] it was -0.13; in experiment [11], -0.72; in [15], -0.3; in experiment [17], 0.0166. Further, the composite z-score is 0.667 in experiment [18], -0.169 in [19] and -0.132 in [20]. The z-score was -0.209 (inactive) in experiment [8]; -0.0067 (inactive) in experiment [12]; 0.0826 (inactive) in [13]; -0.144 (inactive) in experiment [14]; -0.667 (inactive) in experiment [16].
